The text below walks through data of PubChem BioAssay AID540332 (The Scripps Research Institute Molecular Screening Center, 2011).

The test system of this experiment is Imidazoline I2. As to the kind of experiment: selectivity profile across receptors and CYP450s – biochemical, Ricerca HitProfilingScreen, CYP450, set 2, selectivity assay for S1P4 agonist project, profiling panel (AID 540332). The note with it: Central; at 30 µM; active compounds read high.

Molecules are shown by their SMILES. Unmarked numbers belong to inactive results. How the calls were made is not given here.

A word on the inhibition: it is the drop in the measured response relative to a control, in per cent. Take `COCCN=C1S/C(=C\c2cc(C)n(-c3ccc(F)cc3F)c2C)C(=O)N1C`: the inhibition was 2%.
